In all, about 5,500 compounds went through this assay and about 2,000 (36%) were called active. Another 18% or so got no clear call; they are omitted. Rule as the data show it: active = normalized growth mostly below about 0.91 (no sharp cut-off); inconclusive = no clear call, values can overlap the other calls; inactive = mostly above about 0.92. The list shows a part of the results.
Assay: chemical genetic growth profiling, strain panel (AID 1159580);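 also: tested at 20 µM; growth read once vehicle control cultures reached saturation at 30 °C; 1 = growth at the plate median or of vehicle wells; lower values mean less growth of the strain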
Settings: growth OD

Measured: normalized growth

CCNc1nc(Cl)nc(NC(C)C)n1
inactive: S. cerevisiae deletion strains, locus YJR075W, strain HOC1, stronger effect = lower value 1.02 | S. cerevisiae deletion strains, locus YKL009W, strain mrt4, stronger effect = lower value 1.03 | S. cerevisiae deletion strains, locus YKL068W, stronger effect = lower value 1.02 | S. cerevisiae deletion strains, locus YKL085W, strain MDH1 (second series), stronger effect = lower value 1.02 | S. cerevisiae deletion strains, locus YKL085W, strain MDH1, stronger effect = lower value 1.02 | S. cerevisiae deletion strains, locus YKL160W, strain elf1, stronger effect = lower value 1 | S. cerevisiae deletion strains, locus YKL190W, strain CNB1, stronger effect = lower value 1.03 | S. cerevisiae deletion strains, locus YKR001C, strain vps1, stronger effect = lower value 1.03 | S. cerevisiae deletion strains, locus YKR026C, strain gcn3, stronger effect = lower value 0.991 | S. cerevisiae deletion strains, locus YKR091W, strain srl3, stronger effect = lower value 1.01 | S. cerevisiae deletion strains, locus YLL001W, strain dnm1, stronger effect = lower value 0.998 | S. cerevisiae deletion strains, locus YLL026W, stronger effect = lower value 1 | S. cerevisiae deletion strains, locus YLL041C, strain sdh2, stronger effect = lower value 1 | S. cerevisiae deletion strains, locus YLR027C, strain aat2, stronger effect = lower value 0.996 | S. cerevisiae deletion strains, locus YLR039C, strain RIC1, stronger effect = lower value 1.02 | S. cerevisiae deletion strains, locus YLR058C, strain SHM2, stronger effect = lower value 1.02 | S. cerevisiae deletion strains, locus YLR102C, strain apc9, stronger effect = lower value 1.02 | S. cerevisiae deletion strains, locus YLR113W, strain HOG1, stronger effect = lower value 0.993 | S. cerevisiae deletion strains, locus YLR221C, strain rsa3, stronger effect = lower value 1.01 | S. cerevisiae deletion strains, locus YLR258W, strain gsy2, stronger effect = lower value 1.01 | S. cerevisiae deletion strains, locus YLR262C, strain YPT6 (second series), stronger effect = lower value 1.01 | S. cerevisiae deletion strains, locus YLR262C, strain YPT6, stronger effect = lower value 1.04 | S. cerevisiae deletion strains, locus YLR268W, strain sec22, stronger effect = lower value 1.01 | S. cerevisiae deletion strains, locus YLR320W, strain mms22, stronger effect = lower value 1.01 | S. cerevisiae deletion strains, locus YLR330W, strain CHS5, stronger effect = lower value 1.02 | S. cerevisiae deletion strains, locus YLR342W, strain FKS1 (second series), stronger effect = lower value 1.01 | S. cerevisiae deletion strains, locus YLR342W, strain FKS1, stronger effect = lower value 1 | S. cerevisiae deletion strains, locus YLR357W, strain rsc2, stronger effect = lower value 0.991 | S. cerevisiae deletion strains, locus YLR370C, strain arc18, stronger effect = lower value 0.984 | S. cerevisiae deletion strains, locus YLR371W, strain rom2, stronger effect = lower value 1.02 | S. cerevisiae deletion strains, locus YLR384C, strain iki3, stronger effect = lower value 1.01 | S. cerevisiae deletion strains, locus YLR418C, strain cdc73, stronger effect = lower value 1.04 | S. cerevisiae deletion strains, locus YML016C, strain PPZ1, stronger effect = lower value 1.01 | S. cerevisiae deletion strains, locus YML032C, strain rad52, stronger effect = lower value 1.03 | S. cerevisiae deletion strains, locus YML120C, strain ndi1, stronger effect = lower value 1.02 | S. cerevisiae deletion strains, locus YML124C, strain tub3, stronger effect = lower value 1.02 | S. cerevisiae deletion strains, locus YMR058W, strain fet3, stronger effect = lower value 1.01 | S. cerevisiae deletion strains, locus YMR078C, strain ctf18, stronger effect = lower value 1.01 | S. cerevisiae deletion strains, locus YMR125W, strain sto1, stronger effect = lower value 0.977 | S. cerevisiae deletion strains, locus YMR129W, stronger effect = lower value 1 | S. cerevisiae deletion strains, locus YMR205C, strain PFK2, stronger effect = lower value 1.01 | S. cerevisiae deletion strains, locus YMR223W, strain ubp8, stronger effect = lower value 1.02 | S. cerevisiae deletion strains, locus YMR231W, strain pep5, stronger effect = lower value 0.996 | S. cerevisiae deletion strains, locus YMR263W, strain SAP30, stronger effect = lower value 1.03 | S. cerevisiae deletion strains, locus YMR307W, strain GAS1, stronger effect = lower value 1.09 | S. cerevisiae deletion strains, locus YNL067W, strain RPL9B, stronger effect = lower value 1.02 | S. cerevisiae deletion strains, locus YNL071W, strain lat1, stronger effect = lower value 1.01 | S. cerevisiae deletion strains, locus YNL128W, strain TEP1, stronger effect = lower value 1.02 | S. cerevisiae deletion strains, locus YNL153C, strain GIM3, stronger effect = lower value 1.01 | S. cerevisiae deletion strains, locus YNL183C, strain NPR1, stronger effect = lower value 0.97 | S. cerevisiae deletion strains, locus YNL209W, strain ssb2, stronger effect = lower value 1.01 | S. cerevisiae deletion strains, locus YNL233W, strain BNI4, stronger effect = lower value 0.98 | S. cerevisiae deletion strains, locus YNL248C, strain rpa49, stronger effect = lower value 0.994 | S. cerevisiae deletion strains, locus YNL250W, strain rad50, stronger effect = lower value 1.01 | S. cerevisiae deletion strains, locus YNL271C, strain bni1, stronger effect = lower value 1.02 | S. cerevisiae deletion strains, locus YNL298W, strain CLA4, stronger effect = lower value 1.02 | S. cerevisiae deletion strains, locus YNL307C, strain MCK1, stronger effect = lower value 1.02 | S. cerevisiae deletion strains, locus YNL322C, strain KRE1 (second series), stronger effect = lower value 1 | S. cerevisiae deletion strains, locus YNL322C, strain KRE1, stronger effect = lower value 1.02 | S. cerevisiae deletion strains, locus YNR049C, strain mso1, stronger effect = lower value 1 | S. cerevisiae deletion strains, locus YNR052C, strain pop2, stronger effect = lower value 1.04 | S. cerevisiae deletion strains, locus YOL006C, strain TOP1, stronger effect = lower value 1.04 | S. cerevisiae deletion strains, locus YOL012C, strain htz1 1.05 | S. cerevisiae deletion strains, locus YOL147C, strain pex11, stronger effect = lower value 1.01 | S. cerevisiae deletion strains, locus YOR001W, strain rrp6, stronger effect = lower value 0.998 | S. cerevisiae deletion strains, locus YOR061W, strain CKA2, stronger effect = lower value 1.02 | S. cerevisiae deletion strains, locus YOR069W, strain VPS5, stronger effect = lower value 1.01 | S. cerevisiae deletion strains, locus YOR070C, strain gyp1, stronger effect = lower value 1.01 | S. cerevisiae deletion strains, locus YOR080W, strain dia2, stronger effect = lower value 0.995 | S. cerevisiae deletion strains, locus YOR083W, strain WHI5, stronger effect = lower value 1 | S. cerevisiae deletion strains, locus YOR106W, strain vam3, stronger effect = lower value 1.04 | S. cerevisiae deletion strains, locus YOR136W, strain idh2, stronger effect = lower value 1.02 | S. cerevisiae deletion strains, locus YOR144C, strain elg1, stronger effect = lower value 1.02 | S. cerevisiae deletion strains, locus YOR184W, strain ser1, stronger effect = lower value 1.03 | S. cerevisiae deletion strains, locus YOR231W, strain MKK1, stronger effect = lower value 0.997 | S. cerevisiae deletion strains, locus YOR265W, strain rbl2, stronger effect = lower value 1 | S. cerevisiae deletion strains, locus YOR270C, strain vph1, stronger effect = lower value 0.975 | S. cerevisiae deletion strains, locus YOR290C, strain snf2, stronger effect = lower value 1.01 | S. cerevisiae deletion strains, locus YOR316C, strain cot1, stronger effect = lower value 1.03 | S. cerevisiae deletion strains, locus YPL051W, strain arl3, stronger effect = lower value 0.98 | S. cerevisiae deletion strains, locus YPL055C, strain LGE1, stronger effect = lower value 1.03 | S. cerevisiae deletion strains, locus YPL078C, strain atp4, stronger effect = lower value 0.977 | S. cerevisiae deletion strains, locus YPL106C, strain sse1, stronger effect = lower value 1.03 | S. cerevisiae deletion strains, locus YPL240C, strain hsp82, stronger effect = lower value 1.01 | S. cerevisiae deletion strains, locus YPL241C, strain CIN2, stronger effect = lower value 1.03 | S. cerevisiae deletion strains, locus YPL256C, strain CLN2, stronger effect = lower value 0.996 | S. cerevisiae deletion strains, locus YPR119W, strain clb2, stronger effect = lower value 1.01 | S. cerevisiae deletion strains, locus YPR141C, strain kar3, stronger effect = lower value 1.03 | S. cerevisiae deletion strains, locus YPR163C, strain tif3, stronger effect = lower value 1.03 | S. cerevisiae deletion strains, locus YPR167C, strain met16, stronger effect = lower value 1.02 | S. cerevisiae deletion strains, strain wtn01, stronger effect = lower value 1.02 | S. cerevisiae strains, strain wild type, stronger effect = lower value 1.02
